Experimental data published in PubChem BioAssay (EPA / NIEHS).
Active and inactive are the calls of the source. Rule for the calls: active = hit-call score of the fitted dose curve at least 0.9, where 1 is the maximum; inactive = score below 0.9.

Each compound was assayed on Interleukin 6 (IL6), IL6 (gene 3569) (assay: LTEA_HepaRG_IL6: Life Technologies and Expression Analysis (LTEA) Assay for Interleukin 6 (IL6) using HepaRG (AID 2283509)). Details: mRNA level, 48 h; actives raise or lower the signal.
Procedure: LTEA_HepaRG is a cell based, multiplexed-readout assay that uses HepaRG, a human liver cell line, with measurements taken at 48 hours after chemical dosing on a 96-well plate.LTEA_HepaRG_IL6 is one of 102 assay component(s) measured in the LTEA HepaRG cell culture assay. It is a marker of Inflammation.Data from the assay component LTEA_HepaRG_IL6 was analyzed into 1 endpoint. This assay endpoint, LTEA_HepaRG_IL6, was analyzed with bidirectional fitting relative to DMSO as the negative control and baseline of activity. Using a type of inducible reporter, measures of mRNA induction for gain or loss-of-signal activity can be used to understand regulation of transcription factor activity. To generalize the intended target to other relatable targets, this assay endpoint is annotated to the cytokine intended target family, where the subfamily is interleukins.
A total of 1060 chemcials from the ToxCast library were tested in eight-point concentration-response experiments. Cell culture and cytotoxicity assays were conducted at Thermo Fisher Scientific's Custom Services facility (Madison, WI). A single lot of human HepaRG cells (Thermo Fisher Scientific, Frederick, MD) was used for the cell culture experiments. 96-well format collagen type I coated plates of human HepaRG cells were prepared using established methods. Briefly, cryopreserved HepaRG cells were thawed, plated at a density of approximately 100,000 cells/well in HepaRG Thaw, Plate, and General Purpose media (HPRG770, Thermo Fisher Scientific), and incubated for 48 hours. 0.5% DMSO was selected as vehicle control to balance the requisite need of DMSO in HepaRG cultures to maintain differentiation (for example, baseline metabolism, proportions of hepatocytes vs. cholangiocytes), while enabling further hepatic receptor pathway activation (for example, PXR and CAR) in response to chemical exposure. 48 hours after plating, the culture medium was replaced with HepaRG Serum-Free Incudtion Media. Cells were exposed to each test chemical in duplicate and maintained in CO2 incubators for another 48 hours. Chemical plates were thawed to room temperature and 200x concentrations of treatment groups were prepared. 8-point conentration-reponse curves were made with the highest exposure at 100 uM, followed by half-log dilutions, all in 0.5% DMSO. Each test plate contained variouse controls, induction positive controls (1mM phenobarbital), cytotoxicity positive controls ([…] aflatoxin B1), vehicle controls (0.5% DMSO), and total lysis controls (0.5% DMSO). Cell morphology images were taken using an Essen IncuCyte FLR automated microscope, with six 96-well plates imaged in about 24 minutes. Images were captured and exported and JPEG files. Spent culture media was transfered to black-well plates for the LDH assay, and remaining media was sorted at -80 C for later use. Cells were treated with RLT buffer and frozen until shipped for gene expression analysis. Total RNA was isolated from the cell suspension in 75 uL of Buffer RLT (Qiagen, Germantown, MD 20874) by Quintiles/Expression Analysis (Durham, NC) using a custom isolation procedure. Total RNA from each plate well was transferred to a preamplification plate. Fluidigm's 96.96 Dynamic ArrayTM (Fluidigm, Amsterdam, the Netherlands) technology was used for gene expression analyses by quantitative reverse transcription polymerase chain reaction (qRT-PCR, performed by Quintiles/Expression Analysis, Durham, NC)89. Standard TaqManTM Assays (Applied Biosystems/ThermoFisher Scientific, Foster City, CA) were used to assess the expression of 93 genes selected based on their selectivity and sensitivity to important hepatic receptors known to be modulated by environmental chemicals; importance in human hepatocyte functionality; and hepatotoxicity. […]

Compound | AC50 | outcome
CCC(C)c1cc([N+](=O)[O-])cc([N+](=O)[O-])c1O (stereo not given) | 4.95 µM (active) | 
CC1=C2C[C@H]3[C@@H](CC=C4C[C@@H](O)CC[C@@]43C)[C@@H]2CC[C@]12O[C@@H]1C[C@H](C)CN[C@H]1[C@H]2C |  | inactive
ClC1=C(Cl)[C@]2(Cl)[C@@H]3[C@@H](Cl)[C@H]4O[C@H]4[C@@H]3C1(Cl)C2(Cl)Cl |  | inactive
Cc1cc(O)ccc1Cl |  | inactive
Cc1cccc([N+](=O)[O-])c1 |  | inactive
C[C@]12CCC(=O)C=C1CC[C@@H]1[C@@H]2CC[C@]2(C)C(=O)CC[C@@H]12 | 9.92 µM (active) | 
Cc1ccccc1[N+](=O)[O-] |  | inactive
CCC(C)(CC)c1cc(NC(=O)c2c(OC)cccc2OC)on1 |  | inactive
CC(C)C(=O)OCC(C)(C)C(OC(=O)C(C)C)C(C)C (stereo not given) |  | inactive
CN(C)c1nc(=O)n(C2CCCCC2)c(=O)n1C |  | inactive
CCC(C)(c1ccc(O)cc1)c1ccc(O)cc1 |  | inactive
Oc1ccc(Cl)cc1Cl |  | inactive
COc1ccc(O)c(C(C)(C)C)c1 |  | inactive
CCOCCOC(C)=O |  | inactive
CC#Cc1cc(C)nc(Nc2ccccc2)n1 | 23.6 µM (active) | 
Oc1ccc(C(c2ccc(O)cc2)(C(F)(F)F)C(F)(F)F)cc1 | 91.8 µM (active) | 
O=C(O)C(F)(F)C(F)(F)C(F)(F)C(F)(F)C(F)(F)C(F)(F)C(F)(F)C(F)(F)C(F)(F)F | 71.7 µM (active) | 
ClC1=C(Cl)[C@]2(Cl)[C@@H]3[C@@H]4C[C@@H]([C@H]5O[C@@H]45)[C@@H]3[C@@]1(Cl)C2(Cl)Cl |  | inactive
C=CC(=O)NCNC(=O)C=C | 50 µM (active) | 
CC(C)(O)C(=O)Nc1ccc([N+](=O)[O-])c(C(F)(F)F)c1 |  | inactive

Compound | AC50 | outcome
O=C(N[C@H]1CN2CCC1CC2)c1cc2ccoc2cn1 |  | inactive
CO/C=C(/C(=O)OC)c1ccccc1COc1cccc(C(F)(F)F)n1 | 9.02 µM (active) | 
CCCCCCCCCC[N+](C)(C)CCCCCCCCCC | 78.3 µM (active) | 
C=CC(N)=O |  | inactive
CC(c1ccc(O)cc1)(c1ccc(O)cc1)c1ccc(O)cc1 | 80.8 µM (active) | 
CCCCCCCCOC(=O)c1ccccc1C(=O)OCCCCCCCC |  | inactive
CCCCCCCCCc1ccc(O)cc1 |  | inactive
C1CC2OC2CC1C1CO1 (stereo not given) |  | inactive
C[C@]12CCC(=O)C=C1CC[C@@H]1[C@@H]2CC[C@@]2(C)[C@H]1CC[C@]2(C)O |  | inactive
O=C(O)C(F)(F)C(F)(F)C(F)(F)C(F)(F)C(F)(F)F |  | inactive
Nn1cnnc1 |  | inactive
Cc1cccc(C)c1N |  | inactive
CCOP(=S)(OCC)SCSC(C)(C)C |  | inactive
O=C(NC(=O)c1c(F)cccc1F)Nc1cc(Cl)c(OC(F)(F)C(F)F)c(Cl)c1 |  | inactive
ClC1=C(Cl)[C@]2(Cl)[C@@H]3[C@H]4C[C@H]([C@@H]5O[C@H]45)[C@@H]3[C@@]1(Cl)C2(Cl)Cl |  | inactive
CCCCCCOC(=O)c1ccccc1C(=O)OCCCCCC |  | inactive
Nc1ccc(-c2ccc(N)cc2)cc1 |  | inactive
CCOC(=O)C(O)(c1ccc(Cl)cc1)c1ccc(Cl)cc1 |  | inactive
N#Cc1ccc(N(CC(N)=O)CC(F)(F)F)cc1C(F)(F)F |  | inactive
ClC(Cl)=C(c1ccc(Cl)cc1)c1ccc(Cl)cc1 |  | inactive
